# Bioassay records (PubChem)
# An excerpt weighted towards active compounds, which were near 10% of everything screened.
# GLS inhibitor = glutaminase GLS (human) inhibition. GLS enzymatic activity, qHTS titration. Potency, µM (top dose mostly 45.5 µM), for the others: top-dose activity change, negative = inhibition, most hits filed as inhibitors. 0.21% of 410,000 active. AID 624170; further: on the % scale 0 is the no-effect control and ±100 the full control effect
#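 Compounds were pin-transferred onto hKGA, after which L-glutamine (1 mM solution) and a detection mix of glutamate oxidase, HRP and Amplex Red were added. Initial and 30 min RT fluorescence reads were collected.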
# HP1b binding inh = inhibitors of HP1-beta chromodomain binding to methylated histone tails | 0.56% of 390,000 active | P83916 | Potency, µM (series often up to 114 µM), for inactives: top-dose activity change, negative = inhibition, actives largely listed as inhibitors | AlphaScreen HP1-beta / biotin-H3K9me3 peptide binding; further: nearly all actives have a fitted effect of over 70% in size
# Target sequence (P83916 whole entry, looked up): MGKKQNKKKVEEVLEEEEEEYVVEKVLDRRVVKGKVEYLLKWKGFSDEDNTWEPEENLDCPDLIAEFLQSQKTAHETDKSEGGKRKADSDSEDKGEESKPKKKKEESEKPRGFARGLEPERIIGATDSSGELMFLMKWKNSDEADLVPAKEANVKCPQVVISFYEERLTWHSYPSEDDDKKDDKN
#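 AlphaScreen: HP1-beta (50 nM) preformed 30 min with biotin-H3(1-18)K9me3 peptide (50 nM) in PBS pH 7.4, 0.01% Tween-20. Compound added for 30 min at RT, then streptavidin donor/nickel chelate acceptor beads (10 ug/mL) for 30 min.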
# L3MBTL1 inh = blocks human L3MBTL1; AlphaScreen L3MBTL1–H3K9me1 peptide binding; Potency, µM (highest dose often 57.1 µM), for the others: top-dose activity, negative = inhibition, usual class: inhibitors; 0.66% of 230,000 active; AID 485360; further: on the % scale 0 is the no-effect control and ±100 the full control effect; nearly all actives have a fitted effect of over 60% in size
#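 L3MBTL1 (50 nM) pre-complexed 30 min with biotinylated H3(1-15)K9me1 peptide (75 nM), then compounds added for 30 min at room temperature; AlphaScreen streptavidin donor/nickel chelate acceptor beads (10 ug/mL final) read after 30 min dark incubation.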
# BAZ2B inh = inhibitors of human BAZ2B bromodomain; AlphaScreen BAZ2B-H3K14Ac peptide displacement; 4.4% of 360,000 active; Q9UIF8; Potency, µM (highest dose often 114 µM), inactives show at the top dose activity change, negative = inhibition, actives largely listed as inhibitors; further: on the % scale 0 is the no-effect control and ±100 the full control effect; nearly all actives have a fitted effect of over 60% in size
#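 Multi-concentration screen (max 110 uM) measuring displacement of acetylated histone H3 peptide from BAZ2B by AlphaScreen, using 50 nM protein, 50 nM peptide and 10 ug/mL streptavidin donor plus Ni-chelate acceptor beads.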
# G9a block = blocks human histone lysine methyltransferase G9a; Q96KQ7; G9a H3K9 monomethylation, AlphaScreen, 2 h; Potency, µM (top dose mostly 102 µM), for inactives: at the highest dose activity, negative = inhibition, most hits filed as inhibitors; 8.8% of 350,000 active; further: on the % scale 0 is the no-effect control and ±100 the full control effect; nearly all actives have a fitted effect of over 75% in size
# Target sequence (Q96KQ7 913-1193 limits assumed): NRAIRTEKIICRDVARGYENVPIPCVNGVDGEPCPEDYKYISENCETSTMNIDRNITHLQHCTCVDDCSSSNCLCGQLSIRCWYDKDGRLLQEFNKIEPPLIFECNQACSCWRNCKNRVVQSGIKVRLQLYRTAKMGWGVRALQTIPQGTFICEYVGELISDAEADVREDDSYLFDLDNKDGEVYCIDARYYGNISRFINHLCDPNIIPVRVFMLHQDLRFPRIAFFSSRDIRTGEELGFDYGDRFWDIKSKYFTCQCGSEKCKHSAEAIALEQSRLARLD
#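 Enzyme 20 nM + cpd, 15 min RT; add b-H3K9 pep 500 nM / SAM 20 uM; 2 h RT; anti-H3K9me1 Ab 0.5 ug/mL + SA donor / anti-rabbit acceptor beads 20 ug/mL each, 10 min; AlphaScreen read.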
# JMJD2A Tudor inh = blocks the human JMJD2A Tudor domain | 4.4% of 390,000 active | O75164 | AlphaScreen JMJD2A-Tudor / H3K4me3 peptide binding | Potency, µM (titrated, usually from 114 µM), inactives show at the top dose activity change, negative = inhibition, hits mostly inhibitors | AID 504339; further: on the % scale 0 is the no-effect control and ±100 the full control effect; nearly all actives have a fitted effect of over 50% in size
# * marks the source's active call; other numbers are inactive results; ? = inconclusive; . = no result shown; ! = not confirmed by another sample; [ ] = another dose, or the depositor's remark. The call rests on the fitted dose curve; in most records, active means well fitted curve in the direction sought with a large enough effect; inconclusive means small, poorly fitted or top-dose-only effect, or another doubt; inactive means no such curve, though single readings can be large; an effect the other way counts as inactive or inconclusive. Potency means the concentration at half of the fitted maximal effect.
SMILES,GLS inhibitor,HP1b binding inh,L3MBTL1 inh,BAZ2B inh,G9a block,JMJD2A Tudor inh
COc1ccc(NC(=O)C(C(C)C)N2Cc3ccccc3C2=O)cc1 (stereo not given),-9%,7%,.,3%,-5%[59 µM],-24%
COc1ccccc1C(=O)NCC(=O)OCC(=O)c1ccc2c(c1)-c1ccccc1C2,8%,16%,-4%,-6%,-5%[59 µM],-12%
CCCn1cc(S(=O)(=O)c2ccc(C)cc2)c(=O)c2cc(OC)ccc21,-1%,22%,.,-11%,-1%,-5%
Cc1ccc(C)c(NC(=O)CN2CCSc3ccc(S(=O)(=O)N4CCCC4)cc32)c1,6%,16%[57 µM],.,-16%,?,-26%
COc1cc(/C=C2\SC(=S)N(NC(=O)c3ccncc3)C2=O)ccc1O,11%,-27%,-26%,?,45µM*,-9%
Cc1ccc(N2CC(c3nnc(NC(=O)c4ccco4)s3)CC2=O)cc1C (stereo not given),-7%,8%,.,-20%,?,-11%
NC1(C(=O)O)CCc2cc(C(=O)O)ccc21 (stereo not given),.,.,.,.,4.5µM*,.
CCN(CC)c1ccc(N=Cc2cc(Br)ccc2O)cc1,7%,0%,.,-32%,14µM*,40µM*
Nc1ccc(O)c2c(=O)cc(-c3ccccc3Cl)oc12,7%,26%,-9%,-6%,16µM*!,-20%
COc1ccc2c(C)c(CCC(=O)NCc3ccc(C)cc3)c(=O)oc2c1,-4%,26%,.,-6%,-1%[59 µM],-13%
O=C(CCS(=O)(=O)c1cccc2nsnc12)NC1CCCCC1,-4%,24%,2%,-1%,22µM*,-13%
COc1ccc(N2CCN(C(CNC(=O)C3CCCCC3)c3ccco3)CC2)cc1 (stereo not given),32%,?,-16%,-7%,45µM*,-32%
CC(=O)N1CCC(C(=O)N2CCN(S(=O)(=O)c3ccc(F)cc3)CC2)CC1,-1%,-4%,.,-33%,-1%,-1%
O=C(O)c1ccc(CN2C(=O)c3ccc(C(=O)O)cc3C2=O)cc1,3%,33%,.,-20%,-11%[2.33 µM],-4%
O=C(c1ccccc1O)N(Cc1ccccc1)Cc1ccccc1,.,.,.,.,.,-35%
CCC(=O)N(C1=C(NC)C(=O)c2ccccc2C1=O)C(C)C,1%,3%,.,-25%,-40%,-17%
CCC(C)(C)n1nnnc1C(c1ccccn1)N1CCN(c2cccc(OC)c2)CC1 (stereo not given),-11%,17%,-7%,-4%,20µM*,-33%
N#CCCN1CCN(C(=S)c2ccc(-c3ccc(Cl)c(Cl)c3)o2)CC1,-2%,?,-19%,.,?,50µM*
COc1cc(/C=C/C(=O)c2ccc(NS(=O)(=O)c3ccc(C)cc3)cc2)cc(OC)c1O,5%,?,-14%,?,40µM*,-33%
CC(=O)NCCNC(=O)CCCn1c(=O)[nH]c2ccsc2c1=O,2%,22%,.,3%,6%[59 µM],-10%
COc1ccc(C2C3=C(N=C4SCC(=O)N42)c2ccccc2CC3)cc1 (stereo not given),4%,1%,17%,12%,50µM*,-35%
O=S(=O)(NNc1ccc(F)cc1F)c1cccc(Cl)c1,?,?,.,?,1.3µM*,10µM*
O=C(O)c1c(C(=O)N2N=C3/C(=C/c4ccccc4)CCCC3C2c2ccccc2)cccc1[N+](=O)[O-] (stereo not given),-23%,16%,-3%,?,50µM*,-21%
Cc1ccc(-c2[nH]ncc2CNCc2ccc(CN(C)C)cc2)cc1,.,34%,.,.,.,-10%
O=[N+]([O-])c1ccccc1/C=N\N1CCN(c2ccccc2)CC1,0%,?,?,18µM*,10µM*,40µM*
CCN1CCN(c2ccc(S(=O)(=O)N3CCCCC3)cc2NC(=O)Cc2ccc(OC)cc2)CC1,-1%,6%,.,-10%,-6%[12.7 µM],-22%
